Reference: article PMC7862700, “An all-to-all approach to the identification of sequence-specific readers for epigenetic DNA modifications on cytosine”

How the values were obtained:
Experiment in all cases: DAPPL (digital affinity profiling via proximity ligation, sequencing); 10 mM Tris-HCl pH 7.5, 50 mM NaCl, 1 mM DTT, 4% glycerol, room temperature, 30 min; GST-TFs on glutathione beads, 16-mer random dsDNA library, 0.1% formaldehyde crosslink after washing; high values mean tight binding
[1] = molecular target: T1, FLI1 (Homo sapiens, UniProt Q01543 1-452); settings: protein: recombinant; tags: N-terminal GST; dsDNA, one strand shown
T1 sequence: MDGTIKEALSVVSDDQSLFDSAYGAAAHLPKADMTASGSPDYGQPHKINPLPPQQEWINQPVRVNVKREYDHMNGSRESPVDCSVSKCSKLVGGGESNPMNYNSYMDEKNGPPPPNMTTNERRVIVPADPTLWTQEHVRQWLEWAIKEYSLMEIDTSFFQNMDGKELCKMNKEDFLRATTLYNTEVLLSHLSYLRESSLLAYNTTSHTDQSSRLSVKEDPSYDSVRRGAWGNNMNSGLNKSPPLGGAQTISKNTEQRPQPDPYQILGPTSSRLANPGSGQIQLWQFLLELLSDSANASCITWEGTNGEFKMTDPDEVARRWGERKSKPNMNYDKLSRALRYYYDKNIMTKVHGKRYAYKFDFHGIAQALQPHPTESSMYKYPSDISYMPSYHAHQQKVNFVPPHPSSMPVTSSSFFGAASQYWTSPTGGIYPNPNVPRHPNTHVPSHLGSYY
In short: (§1)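 In yeast, human transcription factors were expressed with a GST fusion, then pulled down on glutathione beads and given DNA barcodes. Pooled with a tag-only sample, they were exposed to 200 nmole of a 16-mer random double-stranded DNA library (Tris/NaCl/DTT/glycerol buffer, room temperature, 30 min), washed, crosslinked with 0.1% formaldehyde, proximity-ligated using BsaI/T4 ligase for 1 h at 37 °C, PCR-amplified and read on an Illumina NextSeq500. Each hexamer's frequency of reads for a factor, divided by the matching frequency for the tag-only sample, gives the binding signal.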

[2] = molecular target: T2, ELK1 (Homo sapiens, UniProt P19419 1-428); settings: protein: recombinant; tags: N-terminal GST; dsDNA, one strand shown
T2 sequence: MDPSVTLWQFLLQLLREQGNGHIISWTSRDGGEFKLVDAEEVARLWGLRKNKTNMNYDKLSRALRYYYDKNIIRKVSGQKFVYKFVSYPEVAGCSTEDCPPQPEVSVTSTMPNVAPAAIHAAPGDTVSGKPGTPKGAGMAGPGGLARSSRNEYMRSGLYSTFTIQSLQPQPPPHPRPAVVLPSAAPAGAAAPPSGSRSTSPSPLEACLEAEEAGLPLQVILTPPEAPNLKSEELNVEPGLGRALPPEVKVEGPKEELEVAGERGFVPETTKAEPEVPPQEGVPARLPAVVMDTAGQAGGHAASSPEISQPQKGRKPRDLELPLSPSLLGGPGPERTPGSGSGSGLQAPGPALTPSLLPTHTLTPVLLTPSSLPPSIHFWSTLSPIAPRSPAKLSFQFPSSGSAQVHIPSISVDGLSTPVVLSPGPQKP
In short: as §1

[3] = molecular target: T3, GABPA (Homo sapiens, UniProt Q06546 1-454); settings: protein: recombinant; tags: N-terminal GST; dsDNA, one strand shown
T3 sequence: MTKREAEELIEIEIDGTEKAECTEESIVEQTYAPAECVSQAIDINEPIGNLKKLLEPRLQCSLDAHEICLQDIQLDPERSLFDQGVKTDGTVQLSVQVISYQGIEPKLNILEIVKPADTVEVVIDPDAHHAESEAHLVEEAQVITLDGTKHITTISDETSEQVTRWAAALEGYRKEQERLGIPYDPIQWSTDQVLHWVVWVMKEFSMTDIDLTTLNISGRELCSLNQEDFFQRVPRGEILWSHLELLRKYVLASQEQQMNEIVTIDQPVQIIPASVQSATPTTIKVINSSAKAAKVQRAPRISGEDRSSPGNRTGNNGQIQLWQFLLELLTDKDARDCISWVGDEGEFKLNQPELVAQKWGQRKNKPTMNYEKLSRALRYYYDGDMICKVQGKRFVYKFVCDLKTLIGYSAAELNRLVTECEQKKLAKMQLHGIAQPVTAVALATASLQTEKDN
In short: as §1

[4] = molecular target: T4, ERG (Homo sapiens, UniProt P11308 1-479); settings: protein: recombinant; tags: N-terminal GST; dsDNA, one strand shown
T4 sequence: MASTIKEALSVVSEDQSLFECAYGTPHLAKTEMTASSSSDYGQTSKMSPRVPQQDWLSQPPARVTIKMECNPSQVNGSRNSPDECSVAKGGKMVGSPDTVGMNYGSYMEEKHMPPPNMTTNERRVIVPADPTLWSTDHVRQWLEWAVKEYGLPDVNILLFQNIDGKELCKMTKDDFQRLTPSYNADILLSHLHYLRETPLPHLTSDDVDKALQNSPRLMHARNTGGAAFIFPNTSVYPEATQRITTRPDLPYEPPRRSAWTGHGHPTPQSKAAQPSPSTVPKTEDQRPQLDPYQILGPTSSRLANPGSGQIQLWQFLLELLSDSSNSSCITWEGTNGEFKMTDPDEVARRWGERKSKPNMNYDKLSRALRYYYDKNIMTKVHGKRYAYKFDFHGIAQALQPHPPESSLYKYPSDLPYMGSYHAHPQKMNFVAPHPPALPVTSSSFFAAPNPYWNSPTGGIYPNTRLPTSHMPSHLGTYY
In short: as §1

[5] = molecular target: ELF1 (Homo sapiens, UniProt P32519 1-619); settings: protein: recombinant; tags: N-terminal GST; dsDNA, one strand shown
ELF1, sequence (P32519 whole entry): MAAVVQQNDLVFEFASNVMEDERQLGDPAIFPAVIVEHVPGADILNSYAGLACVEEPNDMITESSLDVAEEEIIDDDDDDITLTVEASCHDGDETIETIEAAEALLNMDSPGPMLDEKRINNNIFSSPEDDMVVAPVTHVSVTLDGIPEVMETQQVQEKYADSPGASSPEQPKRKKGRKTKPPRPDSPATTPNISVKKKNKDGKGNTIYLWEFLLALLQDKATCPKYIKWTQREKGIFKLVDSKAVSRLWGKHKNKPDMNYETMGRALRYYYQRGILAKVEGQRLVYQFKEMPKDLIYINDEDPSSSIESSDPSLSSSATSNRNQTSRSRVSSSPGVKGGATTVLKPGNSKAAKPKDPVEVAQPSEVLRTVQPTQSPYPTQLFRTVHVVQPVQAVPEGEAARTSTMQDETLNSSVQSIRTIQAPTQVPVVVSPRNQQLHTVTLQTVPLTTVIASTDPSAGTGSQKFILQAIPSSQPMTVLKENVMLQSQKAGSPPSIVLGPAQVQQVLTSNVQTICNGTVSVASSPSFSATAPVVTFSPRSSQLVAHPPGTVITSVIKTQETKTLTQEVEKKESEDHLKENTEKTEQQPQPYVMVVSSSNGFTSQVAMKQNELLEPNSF
In short: as §1

[6] = molecular target: T5, EHF (Homo sapiens, UniProt Q9NZC4 1-300); settings: protein: recombinant; tags: N-terminal GST; dsDNA, one strand shown
T5 sequence: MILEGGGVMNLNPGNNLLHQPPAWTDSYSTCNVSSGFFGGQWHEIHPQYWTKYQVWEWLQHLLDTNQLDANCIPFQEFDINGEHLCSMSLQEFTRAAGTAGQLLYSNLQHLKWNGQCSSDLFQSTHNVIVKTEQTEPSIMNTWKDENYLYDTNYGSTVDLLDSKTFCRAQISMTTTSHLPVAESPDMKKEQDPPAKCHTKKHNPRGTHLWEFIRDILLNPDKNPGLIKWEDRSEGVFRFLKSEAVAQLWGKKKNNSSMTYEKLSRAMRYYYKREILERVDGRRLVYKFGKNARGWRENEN
In short: as §1

[7] = molecular target: SPI1 (Homo sapiens, UniProt P17947 1-270); settings: protein: recombinant; tags: N-terminal GST; dsDNA, one strand shown
In short: as §1

[8] = molecular target: SPIB (Homo sapiens, UniProt Q01892 1-262); settings: protein: recombinant; tags: N-terminal GST; dsDNA, one strand shown
SPIB, sequence (Q01892 whole entry): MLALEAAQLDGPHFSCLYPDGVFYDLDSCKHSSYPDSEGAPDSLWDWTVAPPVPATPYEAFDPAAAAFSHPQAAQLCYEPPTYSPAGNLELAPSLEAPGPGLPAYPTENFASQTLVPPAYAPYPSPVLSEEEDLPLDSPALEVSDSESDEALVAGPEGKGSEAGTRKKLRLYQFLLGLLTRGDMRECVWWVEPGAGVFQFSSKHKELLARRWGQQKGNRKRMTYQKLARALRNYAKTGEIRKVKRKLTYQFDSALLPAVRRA
In short: as §1

[9] = molecular target: T6, ELK3 (Homo sapiens, UniProt P41970 1-407); settings: protein: recombinant; tags: N-terminal GST; dsDNA, one strand shown
T6 sequence: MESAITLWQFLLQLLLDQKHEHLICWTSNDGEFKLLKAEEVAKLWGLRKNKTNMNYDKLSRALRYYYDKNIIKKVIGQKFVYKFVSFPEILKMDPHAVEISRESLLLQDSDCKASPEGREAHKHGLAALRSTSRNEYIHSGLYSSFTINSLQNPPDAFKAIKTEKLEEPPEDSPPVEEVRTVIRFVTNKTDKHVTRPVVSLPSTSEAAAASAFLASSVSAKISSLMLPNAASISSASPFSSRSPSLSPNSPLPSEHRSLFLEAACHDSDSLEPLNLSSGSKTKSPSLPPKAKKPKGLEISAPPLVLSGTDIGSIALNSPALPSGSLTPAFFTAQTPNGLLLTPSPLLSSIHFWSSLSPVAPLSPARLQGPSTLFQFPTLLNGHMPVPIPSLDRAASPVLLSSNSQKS
In short: as §1

[10] = molecular target: T7, FEV (Homo sapiens, UniProt Q99581 1-238); settings: protein: recombinant; tags: N-terminal GST; dsDNA, one strand shown
T7 sequence: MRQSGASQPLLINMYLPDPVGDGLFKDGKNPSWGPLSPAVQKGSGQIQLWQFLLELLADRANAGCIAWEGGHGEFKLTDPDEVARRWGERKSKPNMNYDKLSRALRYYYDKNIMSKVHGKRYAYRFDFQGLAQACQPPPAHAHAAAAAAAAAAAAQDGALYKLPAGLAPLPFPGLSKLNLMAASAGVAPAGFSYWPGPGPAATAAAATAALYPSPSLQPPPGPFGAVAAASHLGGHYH
In short: as §1

[11] = molecular target: ETV5 (Homo sapiens, UniProt P41161 1-510); settings: protein: recombinant; tags: N-terminal GST; dsDNA, one strand shown
ETV5, sequence (P41161 whole entry): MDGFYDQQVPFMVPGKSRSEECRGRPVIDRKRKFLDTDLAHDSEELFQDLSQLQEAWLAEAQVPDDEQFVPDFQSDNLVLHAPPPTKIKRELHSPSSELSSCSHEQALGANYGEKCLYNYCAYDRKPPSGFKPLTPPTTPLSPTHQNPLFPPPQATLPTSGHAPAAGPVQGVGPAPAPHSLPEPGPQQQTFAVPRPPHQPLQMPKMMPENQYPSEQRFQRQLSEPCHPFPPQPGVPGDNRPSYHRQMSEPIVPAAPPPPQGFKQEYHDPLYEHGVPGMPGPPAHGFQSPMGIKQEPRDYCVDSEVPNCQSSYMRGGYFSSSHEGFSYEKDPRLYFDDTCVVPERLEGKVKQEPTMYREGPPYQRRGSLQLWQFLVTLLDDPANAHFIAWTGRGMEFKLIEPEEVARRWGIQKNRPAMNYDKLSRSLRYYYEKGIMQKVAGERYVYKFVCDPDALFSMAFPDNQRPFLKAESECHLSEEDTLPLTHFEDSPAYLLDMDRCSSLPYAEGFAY
In short: as §1

[12] = molecular target: HSF1 (Homo sapiens, UniProt Q00613 1-529); settings: protein: recombinant; tags: N-terminal GST; chain copies: 3; dsDNA, one strand shown
HSF1, sequence (Q00613 whole entry): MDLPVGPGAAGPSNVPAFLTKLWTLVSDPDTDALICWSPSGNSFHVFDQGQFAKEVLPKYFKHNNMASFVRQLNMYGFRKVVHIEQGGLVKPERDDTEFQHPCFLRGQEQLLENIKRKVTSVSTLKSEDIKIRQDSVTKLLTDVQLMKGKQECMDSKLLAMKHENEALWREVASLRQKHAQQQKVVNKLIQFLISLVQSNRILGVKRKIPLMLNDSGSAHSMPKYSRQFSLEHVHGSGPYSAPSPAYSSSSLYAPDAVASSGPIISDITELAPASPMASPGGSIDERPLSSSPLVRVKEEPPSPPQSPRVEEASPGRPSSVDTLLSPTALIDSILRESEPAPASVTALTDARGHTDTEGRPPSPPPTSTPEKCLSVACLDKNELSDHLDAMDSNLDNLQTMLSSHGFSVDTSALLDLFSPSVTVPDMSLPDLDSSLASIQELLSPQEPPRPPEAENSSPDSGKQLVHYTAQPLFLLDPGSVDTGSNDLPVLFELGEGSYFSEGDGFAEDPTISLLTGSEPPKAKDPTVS
In short: as §1

[13] = molecular target: T8, SPIC (Homo sapiens, UniProt Q8N5J4 1-248); settings: protein: recombinant; tags: N-terminal GST; dsDNA, one strand shown
T8 sequence: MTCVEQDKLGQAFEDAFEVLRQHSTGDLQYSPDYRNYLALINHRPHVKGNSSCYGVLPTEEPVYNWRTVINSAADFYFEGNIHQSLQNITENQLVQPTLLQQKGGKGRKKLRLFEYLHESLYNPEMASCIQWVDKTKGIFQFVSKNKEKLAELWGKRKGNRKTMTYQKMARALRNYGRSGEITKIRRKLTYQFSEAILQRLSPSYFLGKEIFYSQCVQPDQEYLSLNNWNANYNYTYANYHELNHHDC
In short: as §1

[14] = molecular target: ELF4 (Homo sapiens, UniProt Q99607 1-663); settings: protein: recombinant; tags: N-terminal GST; dsDNA, one strand shown
ELF4, sequence (Q99607 whole entry): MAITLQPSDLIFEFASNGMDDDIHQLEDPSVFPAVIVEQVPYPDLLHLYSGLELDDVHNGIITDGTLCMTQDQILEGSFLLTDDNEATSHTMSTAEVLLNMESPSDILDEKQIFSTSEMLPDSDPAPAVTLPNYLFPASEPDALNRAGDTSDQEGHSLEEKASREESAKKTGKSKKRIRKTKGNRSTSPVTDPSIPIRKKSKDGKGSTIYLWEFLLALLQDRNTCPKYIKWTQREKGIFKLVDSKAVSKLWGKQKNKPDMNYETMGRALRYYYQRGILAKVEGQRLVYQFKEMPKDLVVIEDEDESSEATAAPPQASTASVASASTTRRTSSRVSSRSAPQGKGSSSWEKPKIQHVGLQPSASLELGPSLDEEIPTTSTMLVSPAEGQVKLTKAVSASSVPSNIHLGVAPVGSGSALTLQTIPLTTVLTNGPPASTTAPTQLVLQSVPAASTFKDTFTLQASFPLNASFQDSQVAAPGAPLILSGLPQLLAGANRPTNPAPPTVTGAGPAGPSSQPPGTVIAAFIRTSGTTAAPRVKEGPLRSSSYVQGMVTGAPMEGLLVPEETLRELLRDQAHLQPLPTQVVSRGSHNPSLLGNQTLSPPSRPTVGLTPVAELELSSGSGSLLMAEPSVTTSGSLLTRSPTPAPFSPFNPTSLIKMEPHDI
In short: as §1

[15] = molecular target: T9, ELK4 (Homo sapiens, UniProt P28324-2 1-405); settings: protein: recombinant; tags: N-terminal GST; dsDNA, one strand shown
T9 sequence: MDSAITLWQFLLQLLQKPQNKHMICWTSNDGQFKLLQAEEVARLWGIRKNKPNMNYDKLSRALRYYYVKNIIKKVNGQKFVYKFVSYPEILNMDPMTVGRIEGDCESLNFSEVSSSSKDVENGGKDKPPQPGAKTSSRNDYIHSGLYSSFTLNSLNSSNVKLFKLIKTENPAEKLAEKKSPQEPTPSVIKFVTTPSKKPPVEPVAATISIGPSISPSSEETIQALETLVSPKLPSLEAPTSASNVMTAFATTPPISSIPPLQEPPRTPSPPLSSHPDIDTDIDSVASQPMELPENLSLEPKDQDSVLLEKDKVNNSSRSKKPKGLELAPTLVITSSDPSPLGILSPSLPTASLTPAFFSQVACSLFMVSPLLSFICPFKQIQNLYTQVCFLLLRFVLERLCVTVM
In short: as §1

[16] = molecular target: T10, ETV2 (Homo sapiens, UniProt O00321 1-342); settings: protein: recombinant; tags: N-terminal GST; dsDNA, one strand shown
T10 sequence: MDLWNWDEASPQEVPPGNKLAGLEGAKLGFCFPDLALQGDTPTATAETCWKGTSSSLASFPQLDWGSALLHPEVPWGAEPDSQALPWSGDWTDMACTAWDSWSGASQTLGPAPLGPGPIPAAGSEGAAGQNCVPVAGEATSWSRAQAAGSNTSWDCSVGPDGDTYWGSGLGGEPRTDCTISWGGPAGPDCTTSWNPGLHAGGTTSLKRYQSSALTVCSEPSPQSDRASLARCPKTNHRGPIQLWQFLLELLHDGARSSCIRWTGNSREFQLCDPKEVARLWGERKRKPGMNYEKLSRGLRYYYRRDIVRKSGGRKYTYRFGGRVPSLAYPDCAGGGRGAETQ
In short: as §1

[17] = molecular target: T11, ELF3 (Homo sapiens, UniProt P78545 1-371); settings: protein: recombinant; tags: N-terminal GST; dsDNA, one strand shown
T11 sequence: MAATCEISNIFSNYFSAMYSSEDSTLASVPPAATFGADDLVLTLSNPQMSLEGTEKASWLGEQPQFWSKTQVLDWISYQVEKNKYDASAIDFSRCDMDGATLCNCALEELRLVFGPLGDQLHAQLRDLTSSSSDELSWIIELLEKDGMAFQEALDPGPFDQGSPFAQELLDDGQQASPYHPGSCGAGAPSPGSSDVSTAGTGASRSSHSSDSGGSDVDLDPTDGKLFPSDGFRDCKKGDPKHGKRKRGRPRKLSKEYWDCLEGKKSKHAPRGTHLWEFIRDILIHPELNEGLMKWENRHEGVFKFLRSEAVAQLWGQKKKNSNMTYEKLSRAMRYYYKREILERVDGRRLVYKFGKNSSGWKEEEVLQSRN
In short: as §1

[18] = molecular target: CRX (Homo sapiens, UniProt O43186 1-299); settings: protein: recombinant; tags: N-terminal GST; dsDNA, one strand shown
CRX, sequence (O43186 whole entry): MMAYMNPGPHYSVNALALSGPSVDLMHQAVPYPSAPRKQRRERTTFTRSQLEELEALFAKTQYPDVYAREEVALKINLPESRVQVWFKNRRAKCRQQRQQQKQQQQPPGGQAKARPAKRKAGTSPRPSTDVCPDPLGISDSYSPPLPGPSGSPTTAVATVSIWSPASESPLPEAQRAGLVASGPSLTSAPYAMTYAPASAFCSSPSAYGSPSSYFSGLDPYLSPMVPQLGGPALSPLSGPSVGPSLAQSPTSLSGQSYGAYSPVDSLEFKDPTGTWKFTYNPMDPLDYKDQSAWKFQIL
In short: as §1

[19] = molecular target: ETV1 (Homo sapiens, UniProt P50549 1-477); settings: protein: recombinant; tags: N-terminal GST; dsDNA, one strand shown
ETV1, sequence (P50549 whole entry): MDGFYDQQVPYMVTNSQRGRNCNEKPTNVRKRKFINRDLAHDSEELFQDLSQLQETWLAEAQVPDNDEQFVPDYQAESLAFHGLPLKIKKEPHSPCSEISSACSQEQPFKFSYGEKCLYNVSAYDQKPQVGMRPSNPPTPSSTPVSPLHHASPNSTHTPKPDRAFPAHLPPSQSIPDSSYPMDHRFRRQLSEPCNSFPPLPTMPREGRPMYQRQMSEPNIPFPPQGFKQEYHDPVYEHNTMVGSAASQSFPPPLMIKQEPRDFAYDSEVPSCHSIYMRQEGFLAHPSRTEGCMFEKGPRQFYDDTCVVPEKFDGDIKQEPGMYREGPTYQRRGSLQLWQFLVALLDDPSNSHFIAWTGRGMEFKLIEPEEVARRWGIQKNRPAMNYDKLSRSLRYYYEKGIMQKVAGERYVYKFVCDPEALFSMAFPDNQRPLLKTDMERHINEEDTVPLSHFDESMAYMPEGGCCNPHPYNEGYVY
In short: as §1

Question: Which results are given for AGGTCT?
Answer: binding signal [1]: 1.31 fold enrichment (6-mer frequency, TF over GST control); binding signal [2]: 1.17 fold enrichment (6-mer frequency, TF over GST control); binding signal [3]: 1.16 fold enrichment (6-mer frequency, TF over GST control); binding signal [4]: 1.15 fold enrichment (6-mer frequency, TF over GST control); binding signal [5]: 1.22 fold enrichment (6-mer frequency, TF over GST control); binding signal [6]: 1.19 fold enrichment (6-mer frequency, TF over GST control); binding signal [7]: 1.11 fold enrichment (6-mer frequency, TF over GST control); binding signal [8]: 1.22 fold enrichment (6-mer frequency, TF over GST control); binding signal [9]: 1.3 fold enrichment (6-mer frequency, TF over GST control); binding signal [10]: 1.11 fold enrichment (6-mer frequency, TF over GST control); binding signal [11]: 1.2 fold enrichment (6-mer frequency, TF over GST control); binding signal [12]: 1.09 fold enrichment (6-mer frequency, TF over GST control); binding signal [13]: 1.13 fold enrichment (6-mer frequency, TF over GST control); binding signal [14]: 1.2 fold enrichment (6-mer frequency, TF over GST control); binding signal [15]: 1.23 fold enrichment (6-mer frequency, TF over GST control); binding signal [16]: 1.23 fold enrichment (6-mer frequency, TF over GST control); binding signal [17]: 1.08 fold enrichment (6-mer frequency, TF over GST control); binding signal [18]: 1.21 fold enrichment (6-mer frequency, TF over GST control); binding signal [19]: 1.16 fold enrichment (6-mer frequency, TF over GST control)
